# Assays:
# [1] = molecular target: Large ribosomal subunit protein eL36 (UniProt Q9Y3U8); assay: cross-linking mass spectrometry
# Obscurin = Obscurin (UniProt Q5VST9); assay: cross-linking mass spectrometry
# [2] = molecular target: Inositol 1,4,5-trisphosphate-gated calcium channel ITPR2 (UniProt Q14571); assay: cross-link between two proteins; cross-linking mass spectrometry
# [3] = molecular target: Nucleolar and coiled-body phosphoprotein 1 (UniProt Q14978); assay: as above
# [4] = molecular target: Putative ribosomal protein eS10-like (UniProt Q9NQ39); assay: as above
# [5] = molecular target: Ragulator complex protein LAMTOR3 (UniProt Q9UHA4); assay: as above
# Chain of Ragulator complex protein LAMTOR3 (Q9UHA4 whole entry, one chain of several): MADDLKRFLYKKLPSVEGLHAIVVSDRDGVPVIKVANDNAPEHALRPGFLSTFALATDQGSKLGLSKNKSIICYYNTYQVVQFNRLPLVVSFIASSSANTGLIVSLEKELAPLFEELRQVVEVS
# [6] = molecular target: Synaptonemal complex protein 2-like (UniProt Q5T4T6); assay: as above
# [7] = molecular target: V-type proton ATPase subunit D (UniProt Q9Y5K8); assay: as above
# Chain of V-type proton ATPase subunit D (Q9Y5K8 whole entry): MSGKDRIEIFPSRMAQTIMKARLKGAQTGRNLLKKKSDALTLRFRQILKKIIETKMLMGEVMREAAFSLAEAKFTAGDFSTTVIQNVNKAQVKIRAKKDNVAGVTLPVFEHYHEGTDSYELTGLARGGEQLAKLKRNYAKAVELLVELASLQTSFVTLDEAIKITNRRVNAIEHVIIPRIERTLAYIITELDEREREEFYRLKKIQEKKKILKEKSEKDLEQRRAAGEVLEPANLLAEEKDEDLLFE
# [8] = molecular target: Zinc finger protein 28 homolog (UniProt Q8NHY6); assay: as above
# Zinc finger protein 786 = molecular target: T1, Zinc finger protein 786 (UniProt Q8N393); assay: as above
# T1 sequence: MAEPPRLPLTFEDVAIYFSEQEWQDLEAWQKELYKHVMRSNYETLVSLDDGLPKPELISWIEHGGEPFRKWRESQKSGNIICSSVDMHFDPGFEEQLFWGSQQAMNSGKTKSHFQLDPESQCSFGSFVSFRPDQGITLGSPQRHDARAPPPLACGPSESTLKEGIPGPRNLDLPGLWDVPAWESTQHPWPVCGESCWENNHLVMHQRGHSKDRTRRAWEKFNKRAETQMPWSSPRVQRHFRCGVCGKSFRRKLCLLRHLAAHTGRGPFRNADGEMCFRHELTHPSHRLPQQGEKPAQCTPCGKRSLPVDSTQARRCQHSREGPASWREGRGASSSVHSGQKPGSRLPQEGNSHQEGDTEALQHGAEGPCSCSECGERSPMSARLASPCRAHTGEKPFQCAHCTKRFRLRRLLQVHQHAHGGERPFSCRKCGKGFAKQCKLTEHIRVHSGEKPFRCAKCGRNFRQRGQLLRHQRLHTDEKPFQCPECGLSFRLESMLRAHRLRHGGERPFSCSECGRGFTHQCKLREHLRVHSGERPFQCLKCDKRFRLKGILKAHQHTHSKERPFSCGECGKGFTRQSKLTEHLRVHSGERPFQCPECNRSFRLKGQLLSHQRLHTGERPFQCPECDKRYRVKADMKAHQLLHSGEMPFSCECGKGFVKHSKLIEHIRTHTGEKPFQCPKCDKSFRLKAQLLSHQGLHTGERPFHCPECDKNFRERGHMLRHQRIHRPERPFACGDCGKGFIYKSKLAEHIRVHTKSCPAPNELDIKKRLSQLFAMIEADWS
# [9] = molecular target: Cullin-associated NEDD8-dissociated protein 1 (UniProt Q86VP6); assay: co-fractionation; co-fractionation; cross-linking mass spectrometry
# Chain of Cullin-associated NEDD8-dissociated protein 1 (Q86VP6 whole entry): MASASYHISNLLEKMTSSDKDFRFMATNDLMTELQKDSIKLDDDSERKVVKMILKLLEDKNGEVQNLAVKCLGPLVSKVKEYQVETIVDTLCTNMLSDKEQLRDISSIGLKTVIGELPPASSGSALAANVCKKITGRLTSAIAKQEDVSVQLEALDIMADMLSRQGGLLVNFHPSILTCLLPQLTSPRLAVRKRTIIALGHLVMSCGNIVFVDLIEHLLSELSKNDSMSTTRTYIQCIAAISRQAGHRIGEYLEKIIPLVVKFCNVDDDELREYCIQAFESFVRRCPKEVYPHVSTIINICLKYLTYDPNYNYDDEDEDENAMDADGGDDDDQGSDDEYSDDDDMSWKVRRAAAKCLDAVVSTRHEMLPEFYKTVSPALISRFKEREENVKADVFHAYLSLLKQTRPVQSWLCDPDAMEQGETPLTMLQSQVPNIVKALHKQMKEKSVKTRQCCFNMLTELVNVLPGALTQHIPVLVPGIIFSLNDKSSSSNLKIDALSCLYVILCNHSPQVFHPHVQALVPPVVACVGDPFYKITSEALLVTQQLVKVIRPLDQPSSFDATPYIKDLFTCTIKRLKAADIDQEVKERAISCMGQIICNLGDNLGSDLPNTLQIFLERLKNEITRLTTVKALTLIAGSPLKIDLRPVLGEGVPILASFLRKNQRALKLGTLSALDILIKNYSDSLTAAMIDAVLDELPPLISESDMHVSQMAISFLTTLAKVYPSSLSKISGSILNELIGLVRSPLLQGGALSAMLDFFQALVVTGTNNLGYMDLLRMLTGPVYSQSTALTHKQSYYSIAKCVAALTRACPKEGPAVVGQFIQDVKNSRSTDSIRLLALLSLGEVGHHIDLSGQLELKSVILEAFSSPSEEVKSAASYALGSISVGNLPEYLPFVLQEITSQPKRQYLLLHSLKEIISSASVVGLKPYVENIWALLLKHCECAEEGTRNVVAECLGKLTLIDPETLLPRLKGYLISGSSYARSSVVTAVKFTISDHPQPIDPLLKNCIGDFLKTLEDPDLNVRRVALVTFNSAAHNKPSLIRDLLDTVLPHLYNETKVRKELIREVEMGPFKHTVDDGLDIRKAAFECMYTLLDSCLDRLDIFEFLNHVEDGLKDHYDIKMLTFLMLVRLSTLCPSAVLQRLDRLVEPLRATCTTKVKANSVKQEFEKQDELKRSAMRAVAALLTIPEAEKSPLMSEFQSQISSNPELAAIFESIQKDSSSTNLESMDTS
# Actin-related protein 2 = Actin-related protein 2 (UniProt P61160); assay: cross-link between two proteins; co-fractionation; cross-linking mass spectrometry
# [10] = molecular target: Actin-related protein 2/3 complex subunit 1A (UniProt Q92747); assay: as above
# [11] = molecular target: Actin-related protein 2/3 complex subunit 3 (UniProt O15145); assay: as above
# [12] = molecular target: Actin-related protein 2/3 complex subunit 4 (UniProt P59998); assay: as above
# [13] = molecular target: Vacuolar protein sorting-associated protein 35 (UniProt Q96QK1); assay: as above
# [14] = molecular target: Enhancer of rudimentary homolog (UniProt P84090); assay: cross-link between two proteins; affinity purification or IP with mass spectrometry; cross-linking mass spectrometry
# Chain of Cullin-1, Q13616 (Q13616 whole entry): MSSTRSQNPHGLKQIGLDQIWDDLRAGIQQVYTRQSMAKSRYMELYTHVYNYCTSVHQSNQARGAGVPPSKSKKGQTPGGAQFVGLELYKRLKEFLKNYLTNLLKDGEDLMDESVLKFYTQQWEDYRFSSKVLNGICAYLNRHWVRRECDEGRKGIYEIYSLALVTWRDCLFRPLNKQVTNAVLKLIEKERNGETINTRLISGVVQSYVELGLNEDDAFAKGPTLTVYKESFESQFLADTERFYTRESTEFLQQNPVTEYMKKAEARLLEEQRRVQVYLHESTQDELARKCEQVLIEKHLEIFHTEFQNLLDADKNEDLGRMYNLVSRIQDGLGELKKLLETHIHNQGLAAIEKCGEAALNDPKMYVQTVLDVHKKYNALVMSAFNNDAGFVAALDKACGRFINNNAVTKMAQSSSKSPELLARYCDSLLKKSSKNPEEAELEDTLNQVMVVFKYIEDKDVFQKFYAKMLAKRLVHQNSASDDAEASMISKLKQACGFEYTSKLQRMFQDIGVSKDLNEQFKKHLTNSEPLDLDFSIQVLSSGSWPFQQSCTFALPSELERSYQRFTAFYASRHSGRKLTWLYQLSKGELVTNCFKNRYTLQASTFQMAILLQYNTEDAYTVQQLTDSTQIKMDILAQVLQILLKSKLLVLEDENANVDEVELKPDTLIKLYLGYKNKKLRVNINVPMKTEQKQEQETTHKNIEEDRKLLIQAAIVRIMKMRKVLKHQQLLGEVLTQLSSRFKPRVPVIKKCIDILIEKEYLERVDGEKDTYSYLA
# Chain of Ragulator complex protein LAMTOR1, Q6IAA8 (Q6IAA8 whole entry, one chain of several): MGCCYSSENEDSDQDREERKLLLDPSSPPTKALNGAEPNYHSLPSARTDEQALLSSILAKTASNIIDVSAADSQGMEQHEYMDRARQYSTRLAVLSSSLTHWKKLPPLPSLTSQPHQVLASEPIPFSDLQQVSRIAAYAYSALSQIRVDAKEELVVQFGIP
# Chain of Histone H1.4, P10412 (P10412 whole entry): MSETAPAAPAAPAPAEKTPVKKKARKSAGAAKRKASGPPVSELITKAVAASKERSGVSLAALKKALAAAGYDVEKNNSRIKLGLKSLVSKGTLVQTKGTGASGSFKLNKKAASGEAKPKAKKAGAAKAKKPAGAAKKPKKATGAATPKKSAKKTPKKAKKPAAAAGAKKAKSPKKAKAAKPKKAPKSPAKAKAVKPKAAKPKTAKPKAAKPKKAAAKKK
# Chain of V-type proton ATPase catalytic subunit A, P38606 (P38606 whole entry): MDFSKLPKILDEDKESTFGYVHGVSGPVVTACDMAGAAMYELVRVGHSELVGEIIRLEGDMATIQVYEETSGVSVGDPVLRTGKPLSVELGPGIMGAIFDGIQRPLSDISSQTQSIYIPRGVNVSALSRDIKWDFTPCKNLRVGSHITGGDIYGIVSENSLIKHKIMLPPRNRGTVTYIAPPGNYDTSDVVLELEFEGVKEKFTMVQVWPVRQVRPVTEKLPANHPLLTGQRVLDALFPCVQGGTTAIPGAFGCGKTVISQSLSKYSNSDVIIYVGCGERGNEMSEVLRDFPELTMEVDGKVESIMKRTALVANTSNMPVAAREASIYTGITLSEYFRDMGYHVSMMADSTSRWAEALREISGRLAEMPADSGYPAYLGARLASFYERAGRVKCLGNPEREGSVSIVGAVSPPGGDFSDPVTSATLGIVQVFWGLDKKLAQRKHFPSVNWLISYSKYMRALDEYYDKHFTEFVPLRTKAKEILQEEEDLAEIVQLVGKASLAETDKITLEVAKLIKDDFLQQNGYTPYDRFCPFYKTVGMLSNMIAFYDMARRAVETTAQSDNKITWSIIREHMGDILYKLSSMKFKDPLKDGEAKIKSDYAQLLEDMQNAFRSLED
substance,measurement,setting,value
"Small ribosomal subunit protein uS17, P62280",listed as a hit,[1],yes
"Large ribosomal subunit protein eL8, P62424",listed as a hit,Obscurin,yes
"Large ribosomal subunit protein uL29, P42766",listed as a hit,[2],yes
"Small ribosomal subunit protein eS7, P62081",listed as a hit,[3],yes
"Small ribosomal subunit protein eS10, P46783",listed as a hit,[4],yes
"Ragulator complex protein LAMTOR1, Q6IAA8",listed as a hit,[5],yes
"Large ribosomal subunit protein uL5, P62913",listed as a hit,[6],yes
"V-type proton ATPase catalytic subunit A, P38606",listed as a hit,[7],yes
"Large ribosomal subunit protein uL1, P62906",listed as a hit,[8],yes
"Histone H1.4, P10412",listed as a hit,Zinc finger protein 786,yes
"Cullin-1, Q13616",listed as a hit,[9],yes
"Actin-related protein 2/3 complex subunit 5, O15511",listed as a hit,Actin-related protein 2,yes
"Actin-related protein 3, P61158",listed as a hit,[10],yes
"Actin-related protein 2/3 complex subunit 2, O15144",listed as a hit,[11],yes
same,listed as a hit,[12],yes
"Vacuolar protein sorting-associated protein 26A, O75436",listed as a hit,[13],yes
"DNA-directed RNA polymerase II subunit RPB1, P24928",listed as a hit,[14],yes

# Reference: article doi:10.1101/2025.02.07.636106
